Molecules are shown by their SMILES.

In the assay the test system is Plasmodium falciparum. Kind of assay: GSK_TCMDC: Inhibition of Plasmodium falciparum Dd2 in whole red blood cells, using parasite LDH activity as an index of growth. Test compounds present at 2uM. Format: functional.
`Cc1cc(N[C@@H](Cc2ccccc2)C(=O)NCc2cccc(F)c2)nc(NCCCOC(C)C)n1.O=C(O)C(F)(F)F` gave an Inhibition of 94%.
In the case of `CN1CCC(OC(=O)c2cc3cc(-c4ccccc4)ccc3n2S(=O)(=O)c2ccccc2)CC1.Cl` it was 10%; in that of `CCCCCC(=O)N1CCOC(CCN2CCc3c(c4ccccc4n3C)C2)(c2ccc(Cl)c(Cl)c2)C1` (stereo unspecified), 80%.
With `COc1ccc2nccc([C@@H](O)CN3CCC(NCc4cc5c(cc4F)SCC(=O)N5)CC3)c2n1` the figure was 27%; with `O=c1cc(NCCCNCc2ccc3c(c2)OC(F)(F)O3)[nH]c2ccccc12`, 94%.
In the case of `CCN(C)c1cc(C(=O)N[C@@H](Cc2ccccc2)[C@H](O)CNC(C)(C)c2cccc(OC)c2)cc(N2CCCC2=O)c1` it was 81%; in that of `Cn1nccc1C(=O)NCCNCc1ccc(-c2ccc(-c3nc4cc(F)ccc4[nH]3)cc2)cc1.O=C(O)C(F)(F)F`, 98%; in that of `O=C(/C=C/c1ccc(I)cc1)NCCCCCN1CCC(c2c[nH]c3ccc(O)cc23)CC1`, 1%.
On to `Cc1cc(N/N=C/c2cccc([N+](=O)[O-])c2)c2ccc(F)cc2n1`, for which the Inhibition came out at 98%.
With `CCc1ccc(NC(=O)N(CCCN2CCN(C)CC2)Cc2csc(-c3ccc(CNCc4ccccc4)cc3)n2)cc1.O=C(O)C(F)(F)F` the figure was 80%; with `COc1ccc(-c2nc(NC(=O)Cc3cccc(OC)c3)sc2C)cc1`, 77%.
With `Cc1nc(-c2nc(NCc3ccncc3)ncc2-c2ccsc2)sc1C` the figure was 83%.
In the case of `CCN(CCCN1CCCCC1)c1cc(C)nc(Nc2ccc(C)cc2Br)n1.O=C(O)C(F)(F)F` it was 27%; in that of `Cc1cccc2nc(-c3ccc(-c4ccc(CNCc5cccc(N)c5)cc4)cc3)[nH]c12.O=C(O)C(F)(F)F`, 84%; in that of `CC(=O)N1N=C(c2ccc(F)cc2)Sc2c1nc(-c1ccccc1)n2C(C)=O`, 67%.
With `COc1cc2nc(NC3CCN(Cc4ccccc4)CC3)nc(N)c2cc1OC`, the Inhibition was 30%.
With `CCN(CCCN1CCCC1)c1cc(C)nc(Nc2ccc(Cl)cc2)n1.O=C(O)C(=O)O` the figure was 12%; with `COc1ccc2sc(CNCCCNc3cc(=O)c4ccccc4[nH]3)c(Cl)c2c1.Cl`, 42%; with `Cc1cc(-c2ccc(CNCc3ccc(F)cc3)cc2)ccc1S(=O)(=O)NCCN1CCCC1.O=C(O)C(F)(F)F`, 41%.
With `COc1ccc(Nc2nc(N/N=C/c3cc(Br)ccc3O)nc(Nc3ccc([N+](=O)[O-])cc3)n2)cc1` the figure was 37%; with `CCNS(=O)(=O)c1ccc(Oc2ccc([N+](=O)[O-])cc2)cc1`, 85%.
In the case of `Cc1cc(N2C(N)=NC(N)=NC2(C)C)ccc1Cl.Cl` it was 0%; in that of `Cc1cccc2nc(-c3cccc(-c4ccc(NC(=O)NCc5cccc(F)c5)cc4)c3)[nH]c12`, 83%; in that of `CC(=O)O.CC(C)c1ccc(C2CCN(CCCCNC(=O)c3ccc(NC(=O)c4ccc(C(F)(F)F)cc4)cc3)CC2)c(O)c1`, 100%.
With `COc1ccc2ncc(F)c(CCN3CC(O)C(CNCc4ccc5oc(=O)ccc5c4)C3)c2n1.Cl` (stereo unspecified), the Inhibition amounted to 6%.
In the case of `CC(CN(C)C)C(=O)Nc1cccc(-c2ccc(-c3nc4cc(C(F)(F)F)ccc4[nH]3)cc2)c1` (stereo unspecified) it was 97%.
With `O=C1OC(c2ccccc2)(c2ccccc2)CN1C1CCN(Cc2ccc(O)c(Cl)c2)C1` (stereo unspecified) the figure was 93%; with `CC(C)N1CCN(c2ccc(OCCCCN3CCN(c4cccc(Cl)c4Cl)CC3)cc2Cl)CC1.Cl`, 34%.
For the compound `Br.CC(C)(C)c1ccc(OCCCON2C(=N)N=C(N)NC2(C)C)c(C(C)(C)C)c1`, the Inhibition turned out to be 97%.
Take `C[C@@H](Oc1cc(-n2cnc3ccc(NC(=O)CCN4CCCCC4)cc32)sc1C(N)=O)c1ccccc1Cl`: the Inhibition is reported as 60%.
In the case of `O=C(Cc1cccc(Cl)c1)Nc1cccc(-c2c[nH]c3nc(Nc4cccc(O)c4)ncc23)c1.O=C(O)C(F)(F)F` it was 74%; in that of `Cl.O=S(=O)(c1ccc(OCc2ccc(Cl)cc2)cc1)c1cc2c(c(-c3ccc(F)cc3)c1)CCN(CC1CC1)CC2`, 14%.
For `Cc1ccc2[nH]c3c(NCCCN4CCOCC4)ncnc3c2c1`, the Inhibition was 9%.
In the case of `O=C(NCCc1ccccc1)N(Cc1cccc(-c2ccc(CNCCc3ccccc3)cc2)c1)C1CCN(Cc2ccccc2)CC1.O=C(O)C(F)(F)F` it was 91%; in that of `O=C(/C=C/c1ccc(Cl)c(Cl)c1)NCCCCCN1CC[C@H](NC(=O)Nc2ccc(Oc3ccccc3)cc2)C1`, 14%.
In the case of `Cc1cc(NCCC(=O)Nc2ccccc2)nc(NCCc2ccccc2)n1.O=C(O)C(F)(F)F` it was 8%.

In general, Inhibition refers to the percentage by which the read-out fell short of the control.

Source of the values: ChEMBL document CHEMBL1157539, “Thousands of chemical starting points for antimalarial lead identification” (Nature, 2010).
